Only some compounds are listed: those with a hit (about 1.1% of all), similar ones and a draw of the others.
HTT aggregate: inhibitors of mutant huntingtin aggregate formation in PC12 cells. Potency, µM (series often up to 46.1 µM), for inactives: at the top dose activity change, negative = inhibition, actives largely listed as inhibitors. PC12 HttQ103-GFP aggregates, Acumen cytometry, 40 h. actives 1.1% (n = 220,000); further: on the % scale 0 is the no-effect control and ±100 the full control effect; nearly all actives have a fitted effect of over 60% in size
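Aggregates are detected as GFP objects 1–25 µm with signal 6 STDEV over background in lysates of induced PC12 cells. These carry Huntingtin exon 1 with 103 glutamines fused to GFP under an ecdysone promoter; compounds titrated.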
IDH1 R132H inh: inhibitors of human mutant IDH1 R132H | IDH1-R132H enzyme, NADPH consumption, diaphorase/resazurin fluorescence | Potency, µM (highest dose often 76.6 µM), without a hit: top-dose activity change, negative = inhibition, actives largely listed as inhibitors | actives 0.093% (n = 390,000) | O75874; further: on the % scale 0 is the no-effect control and ±100 the full control effect; nearly all actives have a fitted effect of over 65% in size
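IDH1-R132H (0.5 ug/mL) preincubated 30 min with compound, then NADPH (0.016 mM) and alpha-KG (2 mM) added; 80 min at RT, pH 7.5. Remaining NADPH coupled via diaphorase/resazurin to fluorescence (540/590 nm); concentration-response curves normalized to no-enzyme control.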
NPSR antag: antagonists of human neuropeptide S receptor cAMP signaling | Q6W5P4 | Potency, µM (top dose mostly 38.3 µM), for the others: at the highest dose activity change, negative = inhibition, usual class: inhibitors | actives 1% (n = 220,000) | CHO-NPSR cells, cAMP TR-FRET, antagonist mode; further: on the % scale 0 is the no-effect control and ±100 the full control effect; nearly all actives have a fitted effect of over 50% in size
Target sequence (Q6W5P4 whole entry, looked up): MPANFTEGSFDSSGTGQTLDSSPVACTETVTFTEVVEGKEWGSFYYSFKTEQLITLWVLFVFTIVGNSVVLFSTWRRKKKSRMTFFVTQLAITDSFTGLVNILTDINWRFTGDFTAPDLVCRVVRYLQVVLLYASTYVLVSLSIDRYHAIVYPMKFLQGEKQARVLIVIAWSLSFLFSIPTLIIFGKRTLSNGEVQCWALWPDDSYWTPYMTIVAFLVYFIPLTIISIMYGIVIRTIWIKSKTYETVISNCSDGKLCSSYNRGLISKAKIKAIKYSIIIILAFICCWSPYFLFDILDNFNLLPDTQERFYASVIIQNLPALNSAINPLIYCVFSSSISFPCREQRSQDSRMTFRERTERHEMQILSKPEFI
AT treatment: potential ataxia-telangiectasia treatment; F2112 A-T fibroblasts, KAP-1 phosphorylation AlphaLISA; neocarzinostatin DNA damage 30 min before lysis; Potency, µM (doses to about 57.5 µM), for inactives: top-dose activation, usual class: activators; actives 0.19% (n = 320,000); AID 485349; further: % of control where 0% means no effect; nearly all actives have a fitted effect of over 45% in size
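hTERT-immortalized A-T patient fibroblasts (F2112), 500 cells/well in OPTI-MEM, 1% FBS, got compounds for 60 min, then NCS for 30 min at 37C. Lysates were then assayed for phospho-KAP-1 by AlphaLISA (anti-pKAP1 donor, anti-KAP1 acceptor beads), 6 hr at 25C.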
HTT ATP protect: protects HTT-Q103 PC12 cells, measured by ATP; PC12 HTT-Q103 induced, cytoprotection, ATP luminescence, 40 h; Potency, µM (series often up to 56.4 µM), for inactives: cytoprotection (ATP increase), actives largely listed as activators; actives 0.14% (n = 230,000); AID 1471; further: % of control where 0% means no effect; nearly all actives have a fitted effect of over 45% in size
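Huntington model: PC12 line, ecdysone-inducible HTTQ103 exon1–GFP, tebufenozide 100 nM. Test articles in a dose series. Endpoint luminescence from cellular ATP.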
* marks the source's active call; other numbers are inactive results; ! = not confirmed by another sample; [ ] = another dose, or the depositor's remark. The call rests on the fitted dose curve; in most records, active means well fitted curve in the direction sought with a large enough effect; inconclusive means small, poorly fitted or top-dose-only effect, or another doubt; inactive means no such curve, though single readings can be large; an effect the other way counts as inactive or inconclusive. Potency means the concentration at half of the fitted maximal effect.

How did COc1ccc(C(=O)/C(C#N)=N/Nc2ccc([N+](=O)[O-])cc2)cc1 do in these assays?
HTT aggregate: 1.3µM*; IDH1 R132H inh: -17%; NPSR antag: -13%; AT treatment: -6%; HTT ATP protect: -162%

Results for CCOC(=O)c1sc(NC(=O)c2cc(-c3ccccc3C)nc3ccccc23)c(C#N)c1C ?
HTT aggregate: 5.6µM*; IDH1 R132H inh: 2%; NPSR antag: -20%[46.1 µM]; AT treatment: -4%; HTT ATP protect: 34%

Results for COC(=O)C1=C(C)NC(C)=C(C(=O)OC)C1c1ccc(NC(C)=O)cc1 ?
HTT aggregate: 3.2µM*; IDH1 R132H inh: 0%; NPSR antag: 0%[46.1 µM]; AT treatment: 0%; HTT ATP protect: -24%[0.074 µM]

What do the screens show for `CCCCNS(=O)(=O)c1ccc(S(=O)(=O)NCc2ccncc2)cc1`?
HTT aggregate: 7.9µM*; IDH1 R132H inh: -1%; NPSR antag: -4%[46.1 µM]

Results for Cc1ccc2c(c1)C(c1ccccc1)N(C(=O)CC(C)C)CC(=O)N2 (configuration not stated) ?
IDH1 R132H inh: 0%; AT treatment: 3.5µM*

How did CN(C)CCOC(c1ccccc1)c1ccccc1 do in these assays?
HTT aggregate: inconclusive; IDH1 R132H inh: -7%; NPSR antag: 11%; AT treatment: 9%; HTT ATP protect: -51%

Results for CCC1CCCCN1S(=O)(=O)c1ccc(C(=O)Nc2nnc(-c3cccs3)o2)cc1 (configuration not stated) ?
HTT aggregate: 11µM*; IDH1 R132H inh: -3%; NPSR antag: -3%[46.1 µM]; AT treatment: 4%; HTT ATP protect: 28%[10 µM]

What do the screens show for `O=C(NNC(=O)c1cccc(Br)c1)Nc1ccc(Cl)cc1`?
HTT aggregate: 26%; IDH1 R132H inh: 2%; NPSR antag: 13%; AT treatment: 28µM*; HTT ATP protect: -18%

What do the screens show for `Clc1ccc2c(NC3CCC(N4CCCCC4)CC3)ccnc2c1` (configuration not stated)?
HTT ATP protect: -14%[10 µM]

What do the screens show for `CC(=O)c1cccc(S(=O)(=O)N2CCC(c3nc4ccccc4[nH]3)CC2)c1`?
IDH1 R132H inh: 3%; AT treatment: -1%

How did Cc1cc(O)c(C(C)C)cc1NS(=O)(=O)c1ccccc1 do in these assays?
HTT aggregate: 5µM*; IDH1 R132H inh: -5%; NPSR antag: -5%[46.1 µM]; AT treatment: 4%; HTT ATP protect: 5%[0.074 µM]

What do the screens show for `CN(C)S(=O)(=O)c1ccc2c(c1)nc(CCC(=O)NCC1CCCCC1)n2C`?
HTT aggregate: 8%; IDH1 R132H inh: -3%; NPSR antag: -4%[46.1 µM]; AT treatment: -1%; HTT ATP protect: 18%[10 µM]

How did CCOC(=O)c1c(NC(=O)CSc2nc3c(c(=O)n(C)c(=O)n3C)n2C(C)C)sc(C)c1C do in these assays?
HTT aggregate: -3%; IDH1 R132H inh: -5%; NPSR antag: 7%[46.1 µM]; AT treatment: -11%; HTT ATP protect: -28%[10 µM]

How did Cc1ccc(OCC(=O)Nc2ccc3nc(SCC(=O)N4CCOCC4)sc3c2)cc1C do in these assays?
IDH1 R132H inh: 6%

Results for COc1ccc(CNC(=O)Cn2cnc3c(=O)n(C)c(=O)n(C)c32)cc1 ?
HTT aggregate: 0.63µM*; IDH1 R132H inh: -3%; NPSR antag: 5%[46.1 µM]; AT treatment: -2%; HTT ATP protect: -10%[0.074 µM]

How did O=C(/C(=C/O)N=Nc1ccccc1)c1ccc(Cl)cc1 do in these assays?
HTT aggregate: inconclusive; IDH1 R132H inh: 6%; NPSR antag: inconclusive; AT treatment: -2%; HTT ATP protect: 7%

How did CC(C)C[C@H]1CNC(=S)N1CC1CCCN1C[C@H](Cc1ccccc1)N1C[C@H](Cc2ccc(O)cc2)N(CC2CCCCCC2)C1=S (some centres not stated) do in these assays?
IDH1 R132H inh: 7%

How did CN(C)CCOC(c1ccccc1)c1ccccc1 (tested in a mixture with another compound) do in these assays?
HTT aggregate: 8%; IDH1 R132H inh: 5%; NPSR antag: 0%; AT treatment: 14%; HTT ATP protect: 3.2µM*!

What do the screens show for `O=C(CCl)Nc1ccc(-c2ccccc2)cc1`?
HTT aggregate: 18µM*; IDH1 R132H inh: 9%; NPSR antag: -19%; AT treatment: 1%; HTT ATP protect: -7%
